# Compound activity deposited in PubChem by National Center for Advancing Translational Sciences (NCATS).
# Pf growth 96h: Primary qHTS for delayed death inhibitors of the malarial parasite plastid, 96 hour incubation | P. falciparum luciferase reporter growth, 96 h | 320,000 tested, 6.9% active | AID 504834, 2011 | Potency, µM (doses to about 28.7 µM), usual class: inhibitors
#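 Two-generation exposure (96 h) targets delayed-death phenotype. Reporter parasites carrying integrated firefly luciferase, in red cells at 2% hematocrit and 0.05% parasitemia final, kept at 37 C, 5% CO2; luminescence loss indicates inhibition.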
# Pf growth 48h: Primary qHTS for delayed death inhibitors of the malarial parasite plastid, 48 hour incubation. P. falciparum luciferase growth in erythrocytes, 48 h. Potency, µM (highest dose often 28.7 µM), most hits filed as inhibitors. 310,000 tested, 5.9% active
#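 Erythrocytes infected with P. falciparum carrying an integrated firefly luciferase reporter (2% hematocrit, 0.1% parasitemia final) were exposed to compounds in RPMI 1640 with 0.5% Albumax at 37 C, 5% CO2. Growth inhibition was scored as reduced luminescence.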
# SARS PLpro yeast: qHTS of Yeast-based Assay for SARS-CoV PLP | S. cerevisiae expressing SARS-CoV PLpro, growth rescue | AID 485353, 2010 | Potency, µM (top dose mostly 32.9 µM), usual class: activators | 330,000 tested, 0.19% active; calls by dose curve; further: nearly all actives have a fitted effect of over 55% in size
# Sm TGR inh: qHTS Assay for the Inhibitors of Schistosoma Mansoni Peroxiredoxins. Schistosoma mansoni thioredoxin glutathione reductase (TGR), Q962Y6. purified TGR, DTNB reduction, TNB absorbance 405 nm. Potency, µM (doses to about 114 µM), most hits filed as inhibitors. 360,000 tested, 3% active. AID 485364, 2010; further: nearly all actives have a fitted effect of over 60% in size
#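 First, TGR (20 nM dispensed) and NADPH were mixed with compound. Second, a 15 min room-temperature incubation followed. Third, further NADPH and then DTNB were added to start the reaction. Finally, TNB absorbance was monitored kinetically.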
# Numbers stand for hits; . = inactive; ? = inconclusive; / = not tested or not shown. Shown are actives, neighbours in structure and some others; about 12% of the full set was active somewhere. Unless noted, the call rests on the fitted dose curve; in most records, active means well fitted curve in the direction sought with a large enough effect; inconclusive means small, poorly fitted or top-dose-only effect, or another doubt; inactive means no such curve, though single readings can be large; an effect the other way counts as inactive or inconclusive.
SMILES,Pf growth 96h,Pf growth 48h,SARS PLpro yeast,Sm TGR inh
O=C(c1cc([N+](=O)[O-])ccc1N1CCCCC1)N1CCCC1,7.4µM,.,.,.
COc1ccccc1NS(=O)(=O)c1ccc(NN=C2CCCC2)c([N+](=O)[O-])c1,11.7µM,.,.,.
CCS(=O)(=O)c1ncc(Cl)c(C(=O)Nc2ccc(C)cc2)n1,.,.,.,6.31µM
CCCC[C@H](CC)CN1CN(C[C@@H](CC)CCCC)CC(C)(N)C1,?,.,/,/
CC1CCCCN1C(=O)C(=O)c1cn(CC(=O)N2CCCC2)c2ccccc12 (centres undefined),?,.,.,.
COc1ccc(CCC(C)N2CCOCC2)cc1 (centres undefined),.,.,.,.
Cc1cc(=O)n2[nH]c(NC(=O)c3cccc(Cl)c3)nc2n1,/,/,/,.
COc1ccccc1C1c2[nH]c3ccccc3c2CCN1Cc1cnc(C)s1 (centres undefined),?,?,.,.
CCn1nc(C)c(CN2CCC(C(=O)Nc3cccc(-c4cccc(F)c4)c3)CC2)c1C,.,10µM,.,.
COC(=O)c1cc(Nc2nc3ccccc3nc2NS(=O)(=O)c2ccc(C)cc2)ccc1Cl,/,/,/,.
O=C(O)c1c2c(nc3ccccc13)CCCCC2,?,.,.,.
Cc1ccc(C2=NNC(c3ccc(Cl)cc3)=Nc3ccccc32)o1,10µM,10µM,.,.
O=C(Cn1nnc(-c2ccc(N3CCOCC3)cc2)n1)OC1CCCCC1,7.4µM,.,.,.
CCCC1=[N+](CC)CCn2c(C)ccc21,.,4.7µM,.,.
Cc1cccc(CN2CCN(Cc3ccco3)CC2)c1,?,.,.,.
O=[N+]([O-])c1cc(NCCO)c(N2CCCCCC2)c2nonc12,?,/,.,?
Cc1cc(/C=N/NC(=O)C(O)(c2ccccc2)c2ccccc2)c(C)n1-c1cccc(C(=O)O)c1,.,.,.,32µM
Cc1cc(OCC(=O)OCC(=O)Nc2cc(S(=O)(=O)N3CCOCC3)ccc2Cl)ccc1Cl,/,/,.,/
Nn1c(SCC(=O)N2CCCc3ccccc32)nnc1-c1ccc(Cl)cc1,12µM,.,.,.
COc1ccc(COC(=O)c2sc3nc4n(c(=O)c3c2C)CCC4)cc1,?,9.28µM,.,.
O=C(CCl)N(CCc1ccccc1)CCc1ccccc1,?,11.7µM,.,12.6µM
Cc1ccc(CCNC(=O)c2ccc3c(Cl)c4c(nc3c2)CCCC4)cc1,/,/,/,.
COc1ccccc1CNC(=O)CCS(=O)(=O)c1cccc2nonc12,/,/,.,45µM
Clc1ncnc2scc(-c3ccc(Br)cc3)c12,0.33µM,0.83µM,.,.
CC1CCC2C(=O)N(c3cccc(C(=O)Nc4ccccc4Cl)c3)C(=O)C2C1 (centres undefined),11.7µM,.,.,.
SMILES,Pf growth 96h,Pf growth 48h,SARS PLpro yeast,Sm TGR inh
COc1cc(OC)c(-c2nn3c(C4CCCCC4)nnc3s2)cc1OC,.,5.22µM,.,.
COc1ccc(OC)c(NC(=O)CSc2nnc(CNC(=O)c3cc(OC)c(OC)c(OC)c3)o2)c1,.,.,/,.
CCC1CCCCN1S(=O)(=O)c1ccc(NC(=O)c2nc(S(C)(=O)=O)ncc2Cl)cc1 (centres undefined),.,.,.,2µM
Cc1ccc(NC(=O)COC(=O)c2ccc3c(c2)NC(=O)C2CCCN32)cc1 (centres undefined),.,10µM,.,.
CC1=C(C)/C(=N\OS(=O)(=O)c2ccc(C)cc2)C=CC1=O,.,?,.,7.9µM
COc1ccc2nc(-n3c(C)ccc3C)sc2c1,/,.,.,.
COc1cccc(C(=O)NCC(=O)OCc2cc(=O)n3c(C)csc3n2)c1,/,/,/,.
COc1ccc(C(=O)N2CCCCCC2)cc1S(=O)(=O)N1CCOCC1,.,.,.,.
CN(C(=O)n1cnc2ccccc21)c1ccccc1,.,.,.,.
COc1cccc(C(=O)CC(=O)C(=O)Nc2cc(Cl)c(OC)cc2OC)c1,.,.,.,.
Cc1ccc(N2C(=O)c3ccccc3C2C(=O)c2cc(C)ccc2O)cc1 (centres undefined),2.6µM,2.6µM,.,?
O=C(Nc1cccs1)N1CCN(c2ncccn2)CC1,?,?,.,17.8µM
C[C@]12CC[C@@H]3c4ccc(OC(=O)c5ccccc5)cc4CC[C@H]3[C@@H]1CC[C@@H]2O,8.3µM,?,.,.
